Among the test systems are NCI-H23 lung; NCI-H226 lung; NCI-H322M lung; HOP-62 NSCLC; NCI-H460 lung; NCI-H522 lung; A549/ATCC NSCLC; 786-0 renal; COLO 205 colon; DU-145 prostate; MALME-3M melanoma; MDA-MB-231 breast; RXF 393 renal; SF-268 CNS; SF-295 CNS; SF-539 CNS; UACC-257 melanoma; M14 melanoma; HCT-15 colon; K-562 leukemia.
Common to all, as to test: NCI-60 one-dose screen, 48 h (100 = growth as untreated, 0 = no growth, -100 = all killed)
Common to all, as to settings: 10 µM unless noted

This is part of a sample that, as a whole, favours compounds with a hit. Of some 83,000 tested, about 20% had one in any assay.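 Cells were grown in 96-well plates and exposed to the test compound at a single concentration for 48 hours; results are reported as percent growth, with values below 10 considered active.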 A number with no mark means an inactive call. Active and inactive are the calls of the source.

For `Cc1nc2cc(NC(=O)CN3CCN(CCN4C(=O)c5cccc6cccc(c56)C4=O)CC3)ccc2s1`, the growth with NCI-H23 lung is 60.9%; in the assay on NCI-H226 lung it was 48.6%; with NCI-H322M lung, 69.3%; with HOP-62 NSCLC, 60%; with NCI-H460 lung it was 26.5%; in the assay with NCI-H522 lung, 53.2%. The growth in the assay with A549/ATCC NSCLC was 37.6%; in the assay on 786-0 renal, 51.4%; with COLO 205 colon, 47.1%; in the assay with DU-145 prostate, 56.8%; in the assay on MALME-3M melanoma it was 70.6%; with MDA-MB-231 breast, 72.2%. Moreover, the growth with RXF 393 renal is 47.8%; in the assay on SF-268 CNS, 46.2%; in the assay with SF-295 CNS it was 48.3%; in the assay with SF-539 CNS, 59.4%; in the assay with UACC-257 melanoma, 76.8%; in the assay on M14 melanoma it was 89%. In the assay with HCT-15 colon, the growth was 45%.

Consider `Cc1cc([N+](=O)[O-])c(C)cc1C(=O)O`, for which the growth in the assay with NCI-H23 lung is 104%; in the assay on NCI-H226 lung, 99.8%; in the assay with NCI-H322M lung it was 92.7%; in the assay with HOP-62 NSCLC, 103%; in the assay with NCI-H460 lung, 111%; in the assay on NCI-H522 lung it was 96.1%. For the same compound, the growth is 108% with A549/ATCC NSCLC; 97% in the assay on 786-0 renal; 108% in the assay on COLO 205 colon; 109% with DU-145 prostate; 102% in the assay with MALME-3M melanoma; 110% in the assay with MDA-MB-231 breast. Further, the growth in the assay on RXF 393 renal was 112%; in the assay on SF-268 CNS it was 99.8%; with SF-295 CNS, 96.9%; in the assay on SF-539 CNS, 98.5%; in the assay with UACC-257 melanoma, 105%; with M14 melanoma, 100%. Further, the growth with HCT-15 colon was 97.3%.

`N#Cc1c2ccccc2c2n1-c1ccccc1OC(c1ccccc1)C2=O` (configuration not stated): the growth is 22.6% in the assay on NCI-H23 lung; 21.2% with NCI-H226 lung; 81.5% in the assay with NCI-H322M lung; 32.6% with HOP-62 NSCLC; 31.8% in the assay with NCI-H460 lung; -43.7% (active) in the assay with NCI-H522 lung. The growth in the assay with A549/ATCC NSCLC was 10.4%; with 786-0 renal, 31.7%; in the assay on COLO 205 colon, 63.9%; in the assay with DU-145 prostate, 56.7%; with K-562 leukemia, 13%; in the assay with MDA-MB-231 breast it was 22.3%. The growth is 30.1% in the assay with SF-268 CNS; 16.3% in the assay with SF-295 CNS; 77.2% with SF-539 CNS; 53.3% in the assay on UACC-257 melanoma; 41.4% in the assay with M14 melanoma; 13.8% in the assay with HCT-15 colon.

Take `N#Cc1cccc(/C=C(/C(=O)c2ccccc2)c2ccccc2)c1`: the growth was 81.2% in the assay on NCI-H23 lung; 71.7% in the assay with NCI-H226 lung; 77.8% with NCI-H322M lung; 94.5% in the assay on HOP-62 NSCLC; 77.5% with NCI-H460 lung; 57.8% in the assay with NCI-H522 lung. Further, the growth is 62.8% with A549/ATCC NSCLC; 76.2% in the assay on 786-0 renal; 96.8% in the assay on COLO 205 colon; 37% in the assay with DU-145 prostate; 1.89% (active) in the assay with K-562 leukemia; 54.5% with MDA-MB-231 breast. Further, the growth in the assay with SF-268 CNS is 51.1%; in the assay with SF-295 CNS, 63.5%; with SF-539 CNS, 91.9%; in the assay on UACC-257 melanoma it was 43.1%; in the assay on M14 melanoma, 58.8%; in the assay on HCT-15 colon, 18.9%.

Take `COc1cc(C2=NN(C(C)=O)C(c3ccc(OC(C)=O)cc3OC(C)=O)O2)c(OC(C)=O)c2ccccc12` (configuration not stated): the growth in the assay with NCI-H23 lung is 38%; in the assay on NCI-H226 lung, 27%; in the assay with NCI-H322M lung, 19.6%; in the assay on HOP-62 NSCLC, 24.3%; with NCI-H460 lung it was 9.82% (active); in the assay on NCI-H522 lung, -7.78% (active). Besides, the growth in the assay on A549/ATCC NSCLC was 8% (active); in the assay on 786-0 renal it was 11.2%; in the assay with COLO 205 colon it was 10.4%; in the assay with DU-145 prostate, 26.8%; in the assay with K-562 leukemia, 6.47% (active); in the assay on MDA-MB-231 breast, 34.2%. The growth with SF-268 CNS was 19.7%; in the assay with SF-295 CNS, 22.2%; in the assay on SF-539 CNS it was 7.95% (active); in the assay on UACC-257 melanoma it was -8.85% (active); in the assay with M14 melanoma it was 5.99% (active); in the assay on HCT-15 colon, 32.8%.

As for `CCCCCCC/C(=N\N=C(N)N)c1ccc(O)cc1`, the growth was 57.5% with NCI-H23 lung; -8.37% (active) in the assay on NCI-H226 lung; 56.9% in the assay on NCI-H322M lung; 43.9% in the assay on HOP-62 NSCLC; 26.7% in the assay with NCI-H460 lung; 47.7% in the assay on NCI-H522 lung. Besides, the growth in the assay with A549/ATCC NSCLC was 51.9%; with 786-0 renal, 63.1%; with COLO 205 colon, -88.8% (active); in the assay with DU-145 prostate, 53.4%; in the assay with MALME-3M melanoma, 50.6%; in the assay on MDA-MB-231 breast it was -22.5% (active). In addition, the growth in the assay with RXF 393 renal is -35.5% (active); in the assay with SF-268 CNS, 45%; in the assay with SF-295 CNS, 55.7%; in the assay with SF-539 CNS, 63.5%; in the assay on UACC-257 melanoma, 27.1%; with M14 melanoma it was 24.9%. For the same compound, in the assay with HCT-15 colon, the growth was 64%.

As to `CCC1(c2ccccc2)Oc2ccccc2-n2c(C#N)c3ccccc3c2C1=O` (configuration not stated), the growth with NCI-H23 lung was 97.2%; with NCI-H226 lung, 110%; with NCI-H322M lung it was 90.3%; with HOP-62 NSCLC it was 93.6%; with NCI-H460 lung, 105%; in the assay with NCI-H522 lung it was 77.5%. The growth was 93.6% in the assay with A549/ATCC NSCLC; 93.9% in the assay with 786-0 renal; 106% with COLO 205 colon; 114% in the assay on DU-145 prostate; 86.7% with K-562 leukemia; 98.5% in the assay on MDA-MB-231 breast. In addition, the growth with SF-268 CNS was 101%; in the assay with SF-295 CNS it was 93.3%; with SF-539 CNS it was 105%; with UACC-257 melanoma, 90.5%; with M14 melanoma it was 94.3%; with HCT-15 colon, 94%.

Consider `Cc1nn(-c2ccc(Br)cc2)c2nc3c(nc12)C(=O)C(=O)c1ccccc1-3`, for which the growth in the assay on NCI-H23 lung is 87.2%; in the assay with NCI-H226 lung, 96.9%; in the assay on NCI-H322M lung, 104%; with HOP-62 NSCLC, 91.7%; in the assay on NCI-H460 lung, 97.3%; in the assay with NCI-H522 lung, 98.3%. Also, the growth with A549/ATCC NSCLC is 100%; in the assay with 786-0 renal, 102%; with COLO 205 colon, 89.6%; in the assay with DU-145 prostate, 124%; in the assay with MALME-3M melanoma, 91.2%; with MDA-MB-231 breast it was 78.7%. Also, the growth was 111% with RXF 393 renal; 101% in the assay with SF-268 CNS; 97.5% in the assay on SF-295 CNS; 98.6% with UACC-257 melanoma; 98.2% in the assay with M14 melanoma; 90.5% in the assay on HCT-15 colon.

(Values after PubChem BioAssay (NCI).)
